According to PubChem BioAssay (Tox21):
Records with an inconclusive call do not appear. A call without a number means that no potency is given here. Some structures have more than one record in an assay (separate samples or runs), and their calls can disagree. Active and inactive are the calls of the source. Calls come from the whole dose curve; as a rule, active = well fitted cell-killing curve with a large enough effect in the repeat runs; inconclusive = weak or mixed curves; inactive = no such curve, though single readings can be large or run the other way.

Test: qHTS assay to identify small molecule antagonists of the peroxisome proliferator-activated receptor delta (PPARd) signaling pathway - cell viability counter screen (AID 743213); note: nearly all actives have a fitted effect of over 50% in size
Details: PPARd-bla HEK293H viability, CellTiter-Glo luminescence, 17 h; series mostly up to 62 µM
Text: U.S. Tox21 Program National Center for Advancing Translational Sciences [NCATS] NIH Chemical Genomics Center [NCGC] U.S. Environmental Protection Agency [EPA] National Institutes of Environmental Health Sciences [NIEHS] National Toxicology Program [NTP] U.S. Food and Drug Administration [FDA] Tox21 Assay Overview: The peroxisome proliferator-activated receptors (PPARs) are lipid-activated transcription factors of the nuclear receptor superfamily with three distinct subtypes namely PPAR alpha, PPAR delta (PPARd) and PPAR gamma. All these subtypes heterodimerizes with Retinoid X receptor (RXR) and have different physiological functions. […] To identify the compounds that inhibit PPAR-delta signaling, GeneBLAzer PPAR delta UAS-bla HEK293H cell line (Invitrogen, Carlsbad, CA, USA) containing a beta-lactamase reporter gene under the control of an Upstream Activator Sequence (UAS) was used to screen the Tox21 compound library. The cytotoxicity of the Tox21 compound library against the PPARd-bla cell line was tested in parallel by measuring the cell viability using CellTiter-Glo assay (Promega, Madison, WI) in the same wells.
Tox21 Assay Protocol Summary: PPARd-bla cells were dispensed at 3000 cells/5uL/well in 1536-well black wall/clear bottom plates using a Multidrop Combi (Thermo Fisher Scientific, Waltham, MA) dispenser. After the assay plates were incubated at 37 C and 5% CO2 for 5 h, 23 nL of compounds dissolved in DMSO, positive controls or DMSO only was transferred to the assay plate by a Pintool station (Kalypsys, San Diego, CA), followed by addition of 1ul L165041 (300 nM, final concentration in the wells). The assay plates were incubated at 37 C for 17 h, and then 1 uL of LiveBLAzerTM B/G FRET substrate was added using a Bioraptr Flying Reagent Dispenser (FRD) workstation (Beckman Coulter, Indianapolis, IN, USA). The assay plates were incubated at room temperature for 2 h and fluorescence intensity was measured by an Envision plate reader (PerkinElmer, Shelton, CT). For cell viability readout that measures cytotoxicity, 3 ul/well of CellTiter-Glo reagent was added into the assay plates using a Bioraptr FRD. After 30 min incubation at room temperature, the luminescence intensity in the plates was measured using a ViewLux plate reader (PerkinElmer).
Potency is the fitted concentration of half-maximal effect.

Structure (SMILES)	Potency
Cc1c(OCC(F)(F)F)ccnc1CS(=O)c1nc2ccccc2[nH]1 (stereo not given)	inactive
COC(=O)CCC(=O)OC	inactive
CC(=O)CC/C=C(\C)CCC=C(C)C	inactive
CCCCCCCCCCCO	inactive
CCCCC(CC)COP(=O)(OCC(CC)CCCC)OCC(CC)CCCC (stereo not given)	inactive
CC(C(=O)O)c1cccc(C(=O)c2ccccc2)c1 (stereo not given)	inactive
O=C(/C=C/c1ccccc1)OCc1ccccc1	inactive
CC1=CC2C3CC(C=C3C)C2C1 (stereo not given)	inactive
Cc1cccc([N+](=O)[O-])c1C	inactive
CC(C)OC(=O)C(C)(C)Oc1ccc(C(=O)c2ccc(Cl)cc2)cc1	49 µM (active) and inactive
Nc1ccc(Cl)cc1Cl	inactive
COc1ccc(C(=O)CC(=O)c2ccc(C(C)(C)C)cc2)cc1	inactive
O=S(=O)(O)c1ccc(O)cc1	inactive
CN(C)c1nc(N(C)C)nc(N(C)C)n1	inactive
OC[C@H]1O[C@@H]2O[C@H]3[C@H](O)[C@@H](O)[C@@H](O[C@H]4[C@H](O)[C@@H](O)[C@@H](O[C@H]5[C@H](O)[C@@H](O)[C@@H](O[C@H]6[C@H](O)[C@@H](O)[C@@H](O[C@H]7[C@H](O)[C@@H](O)[C@@H](O[C@H]8[C@H](O)[C@@H](O)[C@@H](O[C@H]1[C@H](O)[C@H]2O)O[C@@H]8CO)O[C@@H]7CO)O[C@@H]6CO)O[C@@H]5CO)O[C@@H]4CO)O[C@@H]3CO	inactive
CCCCOCCOCCOCCO	inactive
O=P(O)(O)O	inactive
O=c1oc(=O)c2cc3c(=O)oc(=O)c3cc12	inactive
COc1c(Cl)c(Cl)c(Cl)c(Cl)c1Cl	inactive
Cc1ncc[nH]1	inactive

Structure (SMILES)	Potency
O=C(Nc1ccc(Cl)cc1)Nc1ccc(Cl)c(Cl)c1	19.4 µM (active)
c1ccc2sc(SSN3CCOCC3)nc2c1	inactive
Oc1ccc(O)cc1	inactive
Nc1ccccc1N	inactive
CCC(C)OC(=O)c1ccc(O)cc1 (stereo not given)	inactive
CCCCCCCCCC(=O)OC	inactive
Cc1cc2nc3c(=O)[nH]c(=O)nc-3n(C[C@H](O)[C@H](O)[C@H](O)CO)c2cc1C	inactive
O=C(c1ccccc1)c1ccc(O)cc1O	inactive
CCCCC(CC)COCC1CO1 (stereo not given)	inactive
Nc1ncn([C@@H]2O[C@H](CO)[C@@H](O)[C@H]2O)c(=O)n1	inactive
OC1CCCCCCCCCCC1	inactive
CCCCOCCOCCO	inactive
OC(CCl)CCl	inactive
Nc1ccc(S(=O)(=O)Nc2cnc3ccccc3n2)cc1	inactive
Cc1[nH]c(=O)c(C#N)cc1-c1ccncc1	inactive
Brc1cc(Oc2cc(Br)c(Br)c(Br)c2Br)c(Br)c(Br)c1Br	55.2 µM (active) and inactive
NC=O	inactive
c1ccc2c(c1)Oc1ccccc1S2	inactive
O=C(COc1ccc(Cl)cc1)N1CCN(Cc2ccc3c(c2)OCO3)CC1	inactive
CC(C)Oc1ccc2c(=O)c(-c3ccccc3)coc2c1	inactive
